Dicer processing: blocks human Dicer maturation of pre-miR-21 | Q9UPY3 | cat-ELCCA pre-miR-21 Dicer processing, chemiluminescence; stronger effect = higher value | z-score at 25 µM | 6% of 47,000 active | AID 1347074; in the data active means z-score above about 3, passing the limit was not always enough;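 further: plate controls were vehicle for no effect and no enzyme for full effect; higher signal means more uncleaved substrate so more Dicer inhibition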
Starred values were filed as active, the others as inactive. This excerpt belongs to a sample that is enriched for hits.

SMILES | Dicer processing
CC(C)Oc1ccc(C2SCC(=O)Nc3c2c(=O)[nH]n3C2CCOC(C)(C)C2)cc1 (stereo not given) | -1.9
CC(C)N(C(C)C)C1N=C(c2ccccc2)c2cc(Cl)ccc2N(C)C1=O (stereo not given) | -0.6
Cc1ccc(-n2c(/C=C/c3ccc([N+](=O)[O-])o3)nc3ccccc3c2=O)cc1 | 3*
Cc1ccc2[nH]c(=S)n(-c3ccccc3F)c(=O)c2c1 | 5.3*
c1ccc(CN2CCN(C3CCCCC3)CC2)cc1 | 3.1*
O=[N+]([O-])/C=C/c1cc2c(cc1[N+](=O)[O-])OCO2 | 1.3
CN1CCc2nc(SCc3cccnc3)c(C#N)cc2C1 | -2.3
CC1(C)CC(n2[nH]c(=O)c3c2NC(=O)CSC3c2ccc(Cl)cc2)CCO1 (stereo not given) | 0.28
O[C@H]1CC2CCC1N(Cc1ccccc1)C2 (stereo not given in full) | -0.26
CCN(CC)CCn1c(NCc2ccc(Cl)cc2)nc2ccccc21 | 2.7
O=C(c1ccco1)c1cn(Cc2c(F)cccc2Cl)c2ccccc12 | -0.97
CCOC(=O)C1=C(N)OC(c2ccccc2)=C(C(=O)OCC)C12C(=O)Nc1ccccc12 (stereo not given) | -0.71
NCCc1ccc(O)cc1 | -1.2
COc1ccc(Oc2c(C)oc3cc(OC(=O)N(C)C)ccc3c2=O)cc1 | 0.84
C[C@]12CCC3[C@@H](CC[C@@H]4C[C@H](O)CC[C@]34C)[C@@H]1CCC2=O (stereo not given in full) | 0.03
CCCCCOc1ccc(C2SCC(=O)Nc3c2c(=O)[nH]n3C2CCOC(C)(C)C2)cc1 (stereo not given) | -1.4
COc1ccc(CCNCc2ccc3c(c2)OCO3)cc1OC | 0.06

High-throughput results as filed in PubChem BioAssay.
